Laboratory results taken from PubChem BioAssay (NCATS).
“And” between values parts separate entries of the source, which are not always exact repeats. Identical values can stand only once. Results filed as inconclusive are left out. A number with no mark means an inactive call. Calls follow the shape of the dose curve; as a rule, active = well fitted curve in the direction sought with a large enough effect; inconclusive = small, poorly fitted or top-dose-only effect, or another doubt; inactive = no such curve, though single readings can be large or run the other way.

Experiment: qHTS Assay for Identifying Gametocytocidal Compounds (AID 743244);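 also: actives lower the fluorescent signal which means gametocytes are killed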
Conditions: P. falciparum 3D7 stage III-V gametocytes, alamarBlue, 72 h; max response: stronger effect = lower value
Outline: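 Stage III-V P. falciparum 3D7 gametocytes, 20,000 per well, were exposed to compounds for 72 h at 37C, 5% CO2. AlamarBlue was then added for 24 h and viability was read as fluorescence at Ex 525/Em 598 nm.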
% is scaled to controls: 0 for no effect and ±100 for the full control effect.

Compound | max response
CCNC(C)Cc1cccc(C(F)(F)F)c1 (stereo unspecified) | 22.8%
CCCC(C)C1(CC)C(=O)NC(=O)NC1=O (stereo unspecified) | -3.05%
O=c1[nH]cc(N(CCCl)CCCl)c(=O)[nH]1 | -3.92%
Cn1sc(Cl)cc1=O | 0.945%
C[C@]12CC[C@H]3[C@@H](CCC4=C(Cl)C(=O)CC[C@@]43C)[C@@H]1CC[C@@H]2O | -5.5%
COc1ccc2c3c1O[C@H]1[C@@H](O)C=C[C@H]4[C@@H](C2)NCC[C@@]341 | -9%
CCCCC[C@@H](O)C1C(=O)OC(C)[C@H](O)/C=C/C=C/C=C/C=C/C=C(\C)C(O)C(O)C(O)C[C@H](O)C[C@H](O)C[C@H](O)C[C@H](O)C[C@@H]1O (stereo partly specified) | 0.532% and 10.2%
Clc1ccc(C2(Cn3cncn3)OCCO2)c(Cl)c1 | -2.25%
CC(=O)O[C@H]1CC[C@@]2(C)C(=CC[C@@H]3[C@@H]2CC[C@]2(C)C(=O)CC[C@@H]32)C1 | 5.11%
Cc1cccc(C(C)c2cnc[nH]2)c1C (stereo unspecified) | 17.3%
CC(=O)Oc1ccc2c3c1O[C@H]1[C@@H](OC(C)=O)C=C[C@H]4[C@@H](C2)N(C)CC[C@@]341 | 1.05% and 0.272%
CCCCCCCCCC(=O)O[C@H]1CC[C@H]2[C@@H]3CCC4=CC(=O)CC[C@]4(C)[C@H]3CC[C@]12C | 4.27%
CCNC1(c2cccs2)CCCCC1=O (stereo unspecified) | -0.213%
O=C1CN(O)C(c2ccccc2)=c2cc(Cl)ccc2=N1 | 0.268%
C=CC[C@]1(O)CC[C@H]2[C@@H]3CCC4=CCCC[C@@H]4[C@H]3CC[C@@]21C | 15.3%
C[C@H]1CC[C@]2(NC1)O[C@H]1C[C@H]3[C@@H]4CC[C@H]5C[C@@H](O[C@@H]6O[C@H](CO)[C@H](O[C@@H]7O[C@H](CO)[C@@H](O)[C@H](O[C@@H]8OC[C@@H](O)[C@H](O)[C@H]8O)[C@H]7O[C@@H]7O[C@H](CO)[C@@H](O)[C@H](O)[C@H]7O)[C@H](O)[C@H]6O)CC[C@]5(C)[C@H]4CC[C@]3(C)[C@H]1[C@@H]2C | 6.32%
CNC(=O)Oc1ccccc1C(=O)Nc1ccccc1 | 8.96%
O=S(=O)(O)c1cc(O)ccc1O | 6.77%
CCNCC(O)c1cccc(O)c1 (stereo unspecified) | -3.84%
CCN(CC)C(=O)/C(Cl)=C(\C)OP(=O)(OC)OC | -6.42%
CNC1(c2ccccc2Cl)CCCCC1=O (stereo unspecified) | 16% and -7.76%
